Structures can show the parent of a compound that is named as a salt.
Each compound was assayed on Salmonella enterica typhimurium (assay: growth AUC normalised to DMSO control (fraction of control); higher = less growth inhibition, active = hit call of the paper). Settings: 20 µM;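 active = AUC significantly below DMSO controls by Student t-fit with adjusted P under 0.01; inactive = not significantly reduced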.
How it was run: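 Hemin and NAD were added to the medium for Haemophilus parainfluenzae. All pathogens, after two anaerobic passages, were inoculated at a starting OD578 of 0.01 into pre-reduced mGAM plates with 20 μM compound and 1% DMSO under breathable seals, and OD578 was read hourly for 24 h in three biological replicates. AUC of each growth curve was obtained with the trapezoidal rule up to the exponential-to-stationary transition and normalised to DMSO controls from the same plate.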

Compound	growth AUC normalised to DMSO control
CN(C)[C@@H]1C(=O)C(C(N)=O)=C(O)[C@@]2(O)C(=O)C3=C(O)c4c(O)cccc4[C@@](C)(O)[C@H]3C[C@@H]12 [Tetracycline hydrochloride]	0.00376 (active)
CC(Cc1ccc(O)cc1)NCC(O)c1cc(O)cc(O)c1 (stereo unspecified) [Fenoterol hydrobromide]	1.01 (inactive)
Clc1ccc(C(OCCN2CCCCC2)c2ccccc2)cc1 (stereo unspecified) [Cloperastine hydrochloride]	0.992 (inactive)
CC(O)(CS(=O)(=O)c1ccc(F)cc1)C(=O)Nc1ccc(C#N)c(C(F)(F)F)c1 (stereo unspecified) [Bicalutamide]	1.05 (inactive)
CCN(C(C)=O)c1cccc(-c2ccnc3c(C#N)cnn23)c1 [Zaleplon]	0.978 (inactive)
NCCCNCCSP(=O)(O)O [Amifostine]	1.02 (inactive)
C[C@]12COC(=O)C[C@@H]1CC[C@@H]1[C@@H]2CC[C@@]2(C)[C@H]1CC[C@]2(C)O [Oxandrolone]	1.01 (inactive)
Oc1cc(Cl)ccc1Oc1ccc(Cl)cc1Cl [Triclosan]	0.00977 (active)
C=CCN1CC[C@]23c4c5ccc(O)c4O[C@H]2C(=O)CC[C@@]3(O)[C@H]1C5 [Naloxone hydrochloride]	0.981 (inactive)
CC(=O)OCC(=O)[C@H]1CC[C@H]2[C@@H]3CC[C@H]4C[C@H](O)CC[C@]4(C)[C@H]3C(=O)C[C@]12C [Alfadolone acetate]	1.01 (inactive)
S=C(NC1CCCCC1)N1CCC(c2cnc[nH]2)CC1 [Thioperamide maleate]	0.98 (inactive)
CN1CCN(C(=O)OC2c3nccnc3C(=O)N2c2ccc(Cl)cn2)CC1 (stereo unspecified) [Zopiclone]	0.996 (inactive)
CN1C(=O)CCS(=O)(=O)C1c1ccc(Cl)cc1 (stereo unspecified) [Chlormezanone]	1 (inactive)
CN(C)[C@@H]1C(=O)C(C(N)=O)=C(O)[C@@]2(O)C(=O)C3=C(O)c4c(O)cccc4[C@@](C)(O)[C@H]3[C@H](O)[C@@H]12 [Oxytetracycline dihydrate]	0.00147 (active)
N[C@@H]1C[C@H]1c1ccccc1 [Tranylcypromine hydrochloride]	0.999 (inactive)
NC(=O)C[S+]([O-])C(c1ccccc1)c1ccccc1 (stereo unspecified) [Modafinil]	0.994 (inactive)

Compound	growth AUC normalised to DMSO control
COc1ccc(C(=O)N2CCCC2=O)cc1 [Aniracetam]	1 (inactive)
C[C@]12CCC(=O)C(O)=C1CC[C@@H]1[C@@H]2CC[C@]2(C)C(=O)CC[C@@H]12 [Formestane]	1.03 (inactive)
CCC(=O)O[C@H]1CC[C@H]2[C@@H]3CCC4=CC(=O)CC[C@]4(C)[C@H]3CC[C@]12C [Testosterone propionate]	1.02 (inactive)
CCNCC(O)c1cccc(O)c1 (stereo unspecified) [Etilefrine hydrochloride]	0.976 (inactive)
CC(=O)OC1CN2CCC1CC2 (stereo unspecified) [Aceclidine hydrochloride]	1 (inactive)
CN1[C@@H]2CC[C@H]1C[C@@H](OC1c3ccccc3CCc3ccccc31)C2 [Deptropine citrate]	0.993 (inactive)
NC(=O)CN1CCCC1=O [Piracetam]	0.991 (inactive)
CC(=O)[C@H]1CC[C@H]2[C@@H]3CC[C@H]4C[C@H](O)CC[C@]4(C)[C@H]3C(=O)C[C@]12C [Alfaxalone]	0.999 (inactive)
CCC1(c2ccc(N)cc2)CCC(=O)NC1=O (stereo unspecified) [Glutethimide, para-amino]	1.01 (inactive)
COc1ccc(Cc2nccc3cc(OC)c(OC)cc23)cc1OC [Papaverine hydrochloride]	1 (inactive)
C[C@]12Cc3c[nH]nc3C[C@@H]1CC[C@@H]1[C@@H]2CC[C@@]2(C)[C@H]1CC[C@]2(C)O [Stanozolol]	1.01 (inactive)
O=c1[nH]c2ccccc2n1C1CCN(CCCC(c2ccc(F)cc2)c2ccc(F)cc2)CC1 [Pimozide]	0.998 (inactive)
CN1CCC2(C)c3cc(O)ccc3N(C)C12 (single isomer, unassigned; (-)) [(-) Eseroline fumarate salt]	0.999 (inactive)
CC[C@@H](CO)NC(=O)[C@@H]1C=C2c3cccc4[nH]cc(c34)C[C@H]2N(C)C1 [Methylergometrine maleate]	0.985 (inactive)
COc1ccc2c(c1)[C@]13CCCC[C@@H]1[C@H](C2)N(C)CC3 [Dextromethorphan hydrobromide monohydrate]	0.982 (inactive)
